{
  "source": "PubChem BioAssay (NCI)",
  "note": "Several values for one entry are separate records, joined by “and”; a condition that tells them apart may be missing. Equal values may be shown once. Compounds without any hit were thinned out: in the full panel of roughly 83,000, 20% have a hit.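 Results are percent growth after 48 hours of single-concentration exposure. 100 means growth as in untreated cells, lower positive values show inhibition; negative values down to -100 show cell death.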 A number with no mark means an inactive call. Activity calls are given as the source filed them. The calls were made as follows: active = growth percent below 10; inactive = the rest.",
  "data": [
    {"test_system": "HL-60(TB) leukemia", "test": "NCI-60 one-dose screen, 48 h (100 = growth as untreated, 0 = no growth, -100 = all killed)", "conditions": "10 µM unless noted", "values": [
      {"smiles": "Cn1cccc1/C=C1/SC(=S)N(CCc2ccc(O)cc2)C1=O", "growth": "1.22% (active)"},
      {"smiles": "O=C1C(Cl)=C(Nc2ccc3cn[nH]c3c2)C(=O)c2ccccc21", "growth": "-69.2% (active)"},
      {"smiles": "CCS/C(Nc1ccccc1)=C(\\C#N)C(=O)N/N=C/c1ccc(Cl)cc1Cl", "growth": "-31.4% (active)"},
      {"smiles": "O=C(CSc1nc2ccc([N+](=O)[O-])cc2[nH]1)Nc1cccc(C(F)(F)F)c1", "growth": "0.11% (active)"},
      {"smiles": "CC(=O)n1nc(C(=O)OC(C)C)c2cc(C)c(C)cc21", "growth": "83.7%"},
      {"smiles": "CC1(c2ccccc2O)NN=C(/N=C/c2cccc([N+](=O)[O-])c2)N1C(Cc1c[nH]c2ccccc12)C(=O)O", "note": "(centres undefined)", "growth": "120%"},
      {"smiles": "CC(O)c1cnc(/C=C2\\SC(=S)N(Cc3ccccc3)C2=O)s1", "note": "(centres undefined)", "growth": "20.4%"},
      {"smiles": "Cc1ccc(S(N)(=O)=O)cc1Cl", "growth": "79.8%"},
      {"smiles": "O=C1CSC(c2ccccc2Cl)N1c1nnc(Cn2nnc3ccccc32)o1", "note": "(centres undefined)", "growth": "84.4%"},
      {"smiles": "O=C(Nc1ccc(-c2nc(-c3cccc(OCCN4CCOCC4)c3)c(-c3ccnc(Br)c3)[nH]2)cc1)c1ccccc1", "growth": "-41.2% (active)"},
      {"smiles": "CC(C)N1CN2C(=S)NC3C2N(C1)C(=S)N3C", "note": "(centres undefined)", "growth": "100%"},
      {"smiles": "COc1cc(NC(C)CCCN2C(=O)c3ccccc3C2=O)c2ncccc2c1OC", "note": "(centres undefined)", "growth": "-96.9% (active)"},
      {"smiles": "CC1=C[C@H]2c3c(c(O)c(O)c4oc5cc(O)cc(O)c5c(=O)c34)[C@H](c3cc(O)c(O)c4oc5cc(O)cc(O)c5c(=O)c34)[C@H]2C(C)(C)C1", "growth": "2.23% (active) and -3.82% (active)"},
      {"smiles": "O=C(/C=C/c1cccc2ccccc12)c1ccc(NC(=O)c2ccccc2CN2C(=O)c3ccccc3C2=O)cc1", "growth": "44%"}
    ]}
  ]
}
